PubChem BioAssay (NCI)
Compounds without any hit were thinned out: in the full panel of roughly 83,000, 20% have a hit.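 Note: values are percent growth. 100 is the growth of untreated cells, values between 100 and 0 indicate rising inhibition; between -100 and 0 indicates cell death.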 Active and inactive are the calls of the source. Rule for the calls: active = growth percent below 10; inactive = the rest.

Experiments:
Assay in all cases: NCI-60 one-dose screen, 48 h (100 = growth as untreated, 0 = no growth, -100 = all killed)
Details in all cases: 10 µM unless noted
HCT-15 colon = tested on: HCT-15 colon
HT29 colon = tested on: HT29 colon
SNB-75 CNS = tested on: SNB-75 CNS
SNB-19 CNS = tested on: SNB-19 CNS
U251 CNS = tested on: U251 CNS
PC-3 prostate = tested on: PC-3 prostate
SK-MEL-5 melanoma = tested on: SK-MEL-5 melanoma
UACC-62 melanoma = tested on: UACC-62 melanoma
LOX IMVI melanoma = tested on: LOX IMVI melanoma
SK-MEL-28 melanoma = tested on: SK-MEL-28 melanoma
SK-MEL-2 melanoma = tested on: SK-MEL-2 melanoma
EKVX NSCLC = tested on: EKVX NSCLC
SN12C renal = tested on: SN12C renal
UO-31 renal = tested on: UO-31 renal
TK-10 renal = tested on: TK-10 renal
ACHN renal = tested on: ACHN renal
CAKI-1 renal = tested on: CAKI-1 renal
A498 renal = tested on: A498 renal
CCRF-CEM leukemia = tested on: CCRF-CEM leukemia
MOLT-4 leukemia = tested on: MOLT-4 leukemia

Measured: growth

CCN1C(=O)N(CC)C2NNC(Sc3c(C(=O)O)c4ccccc4n(CCC(C)C)c3=O)=NC21 (stereo not given)
inactive: SNB-75 CNS 26.1% | SNB-19 CNS 15.5% | PC-3 prostate 26.1% | UACC-62 melanoma 17.9% | SK-MEL-28 melanoma 45.5% | SK-MEL-2 melanoma 22.3% | EKVX NSCLC 20.8% | SN12C renal 16.3% | UO-31 renal 28.1% | TK-10 renal 62.1% | ACHN renal 24% | CAKI-1 renal 38.9% | A498 renal 76.4%
active: HCT-15 colon 2.84% | HT29 colon -30% | U251 CNS 2.04% | SK-MEL-5 melanoma 3.73% | LOX IMVI melanoma -41.7% | CCRF-CEM leukemia 7.16% | MOLT-4 leukemia 3.81%

FC(F)(F)c1cc2c(Cl)ncnc2n1CCC1CCOCC1
active: HCT-15 colon -37.7% | SNB-75 CNS -91.1% | SNB-19 CNS -99% | U251 CNS -14.4% | PC-3 prostate 2.75% | SK-MEL-5 melanoma -83.7% | UACC-62 melanoma -34.5% | LOX IMVI melanoma -97% | SK-MEL-28 melanoma -0.403% | SK-MEL-2 melanoma -91.2% | UO-31 renal -92.9% | ACHN renal -44.2% | CCRF-CEM leukemia -14.5% | MOLT-4 leukemia -38.4%
inactive: HT29 colon 48.5% | EKVX NSCLC 77% | SN12C renal 40.7% | TK-10 renal 98.3% | CAKI-1 renal 80.3% | A498 renal 97.8%

COc1ccc([C@H]2C(C(=O)c3ccc(Cl)cc3)C3(N[C@@H]2c2ccccc2)C(=O)Nc2ccccc23)cc1 (stereo not given in full)
active: HT29 colon 9.82% | UACC-62 melanoma 9.8% | SK-MEL-2 melanoma -29.6% | SN12C renal 6.41%
inactive: HCT-15 colon 16.4% | SNB-75 CNS 35% | SNB-19 CNS 42.2% | U251 CNS 36.5% | PC-3 prostate 36.9% | SK-MEL-5 melanoma 26% | LOX IMVI melanoma 12.2% | SK-MEL-28 melanoma 49.7% | EKVX NSCLC 21.6% | UO-31 renal 13.2% | TK-10 renal 43.4% | ACHN renal 11.2% | CAKI-1 renal 14% | A498 renal 40.2% | CCRF-CEM leukemia 45.8% | MOLT-4 leukemia 18.9%

CC(C)(C)c1cc(-c2cc(-c3ccccc3)[nH]c(=O)c2C#N)cc(C(C)(C)C)c1
active: SNB-75 CNS -32% | U251 CNS -22% | CAKI-1 renal -11.5%
inactive: HCT-15 colon 56.6% | HT29 colon 88.8% | SNB-19 CNS 25.7% | PC-3 prostate 53.3% | SK-MEL-5 melanoma 74.5% | UACC-62 melanoma 68.3% | LOX IMVI melanoma 49.2% | SK-MEL-28 melanoma 78.5% | SK-MEL-2 melanoma 94.4% | EKVX NSCLC 34.2% | SN12C renal 30.7% | UO-31 renal 24.2% | TK-10 renal 27.6% | ACHN renal 23.3% | A498 renal 21.5% | CCRF-CEM leukemia 68.9% | MOLT-4 leukemia 70.9%

COc1ccc(/C=C/C(=O)c2ccc(S(=O)(=O)NCCNc3nc(N(C)C)nc(N4CCOCC4)n3)cc2)cc1
inactive: HCT-15 colon 59.3% | HT29 colon 81.1% | SNB-75 CNS 61.8% | SNB-19 CNS 81.2% | U251 CNS 77.4% | PC-3 prostate 77.4% | SK-MEL-5 melanoma 94.6% | UACC-62 melanoma 76.9% | LOX IMVI melanoma 79.7% | SK-MEL-28 melanoma 95.1% | SK-MEL-2 melanoma 94.9% | EKVX NSCLC 81.1% | SN12C renal 91.6% | UO-31 renal 74.5% | TK-10 renal 114% | ACHN renal 104% | CAKI-1 renal 73.2% | A498 renal 89.2% | CCRF-CEM leukemia 80% | MOLT-4 leukemia 34.7%

COc1cc(C=O)ccc1OC(=O)c1cc(-c2ccc(C)cc2)n(-c2ccc(S(C)(=O)=O)cc2)n1
inactive: HCT-15 colon 96.7% | HT29 colon 113% | SNB-75 CNS 104% | SNB-19 CNS 90.3% | U251 CNS 100% | PC-3 prostate 100% | SK-MEL-5 melanoma 100% | UACC-62 melanoma 91.4% | LOX IMVI melanoma 98.8% | SK-MEL-28 melanoma 113% | SK-MEL-2 melanoma 108% | EKVX NSCLC 98.8% | SN12C renal 99.2% | UO-31 renal 85.6% | TK-10 renal 126% | ACHN renal 104% | CAKI-1 renal 93.5% | A498 renal 143% | CCRF-CEM leukemia 96.9% | MOLT-4 leukemia 91.4%

O=C(N/N=C/c1ccoc1)c1[nH]c2ccc(Br)cc2c1-c1ccccc1
active: HCT-15 colon -100% | HT29 colon -50.2% | SNB-75 CNS -79.6% | SNB-19 CNS -97.5% | U251 CNS -81.5% | PC-3 prostate -37.3% | SK-MEL-5 melanoma -97.2% | UACC-62 melanoma -99.6% | LOX IMVI melanoma -100% | SK-MEL-28 melanoma -93.7% | SK-MEL-2 melanoma -84.5% | EKVX NSCLC -97.6% | SN12C renal -95.8% | UO-31 renal -82.5% | TK-10 renal -82.5% | ACHN renal -100% | CAKI-1 renal -99.6% | A498 renal -82.9% | CCRF-CEM leukemia -12.1% | MOLT-4 leukemia -5.76%

Nc1cc(-c2c[nH]c3ccc(F)cc23)nc2cc(-c3c[nH]c4ccccc34)nn12
inactive: SNB-75 CNS 66.2% | PC-3 prostate 10.3% | SN12C renal 41.2% | UO-31 renal 21.7% | TK-10 renal 17.3% | A498 renal 21.8%
active: HCT-15 colon -61.2% | HT29 colon -42.8% | SNB-19 CNS -19.1% | U251 CNS -19.1% | SK-MEL-5 melanoma -4.35% | UACC-62 melanoma -8.04% | LOX IMVI melanoma -83.9% | SK-MEL-28 melanoma -33.9% | SK-MEL-2 melanoma -16.8% | EKVX NSCLC 7.95% | ACHN renal 6.95% | CAKI-1 renal 1.64% | CCRF-CEM leukemia -11.6% | MOLT-4 leukemia -9.73%

COC(=O)CSC1=C(C)C(=O)C(OC)=C(OC)C1=O
inactive: HCT-15 colon 86.3% | HT29 colon 103% | SNB-75 CNS 66.6% | SNB-19 CNS 90.3% | U251 CNS 98.1% | PC-3 prostate 76.9% | SK-MEL-5 melanoma 86.4% | UACC-62 melanoma 70.5% | LOX IMVI melanoma 83.3% | SK-MEL-28 melanoma 104% | SK-MEL-2 melanoma 103% | EKVX NSCLC 91% | SN12C renal 96.2% | UO-31 renal 80.7% | TK-10 renal 106% | ACHN renal 96.4% | CAKI-1 renal 77.4% | A498 renal 90.4% | CCRF-CEM leukemia 25% | MOLT-4 leukemia 17.5%

O=C(c1ccc(Cl)cc1)C1[C@H](c2ccccc2Cl)[C@@H](c2ccccc2)NC12C(=O)Nc1ccc(Br)cc12 (stereo not given in full)
active: HCT-15 colon -83.8% | HT29 colon -82.3% | SNB-75 CNS -28.7% | SNB-19 CNS -54.6% | U251 CNS -71.6% | PC-3 prostate -27.9% | SK-MEL-5 melanoma -95.5% | UACC-62 melanoma -86.2% | LOX IMVI melanoma -100% | SK-MEL-28 melanoma -95.4% | SK-MEL-2 melanoma -89.9% | EKVX NSCLC -42.2% | SN12C renal -83.9% | UO-31 renal -97.5% | TK-10 renal -2.31% | ACHN renal -69.2% | CAKI-1 renal -47.6% | A498 renal -48% | CCRF-CEM leukemia -13.5% | MOLT-4 leukemia -24.5%

CC[C@]12C=CCN3CC[C@]4(C(=C(C(=O)OC)C1)Nc1cc(OC)c([C@@H]5[C@H]6O[C@H]6[C@@]6(CC)CC(C(=O)OC)=C7Nc8cc(O)ccc8[C@@]78CCN5[C@@H]68)cc14)[C@@H]32
active: HCT-15 colon -77.2% | HT29 colon -27.1% | U251 CNS -38.2% | SK-MEL-5 melanoma -96.1% | UACC-62 melanoma -71.9% | LOX IMVI melanoma -94.5% | SK-MEL-28 melanoma -21.8% | SK-MEL-2 melanoma -67.3% | EKVX NSCLC 6.25% | SN12C renal -30.1% | UO-31 renal -4.18% | ACHN renal 1.9% | CCRF-CEM leukemia -5.67% | MOLT-4 leukemia -11.5%
inactive: SNB-75 CNS 27.3% | SNB-19 CNS 21.6% | PC-3 prostate 13.5% | TK-10 renal 25.6% | CAKI-1 renal 11.7% | A498 renal 59%

Cc1ccc(-c2cc(-c3ccccc3)[nH]c(=O)c2C#N)cc1
inactive: HCT-15 colon 71% | HT29 colon 114% | SNB-75 CNS 99.4% | SNB-19 CNS 84.3% | U251 CNS 90.8% | PC-3 prostate 83.7% | SK-MEL-5 melanoma 90% | UACC-62 melanoma 84.6% | LOX IMVI melanoma 83% | SK-MEL-28 melanoma 109% | SK-MEL-2 melanoma 95.5% | EKVX NSCLC 82.8% | SN12C renal 86.5% | UO-31 renal 73.2% | TK-10 renal 95.1% | ACHN renal 79.1% | CAKI-1 renal 81.9% | A498 renal 84.8% | CCRF-CEM leukemia 76.7% | MOLT-4 leukemia 91.3%

COC(=O)c1c(C(=O)OC)c2ccc3c4ccccc4ccc3n2c1C(=O)OC
inactive: HCT-15 colon 98.1% | HT29 colon 108% | SNB-75 CNS 95.9% | SNB-19 CNS 81.1% | U251 CNS 97.1% | PC-3 prostate 98.9% | SK-MEL-5 melanoma 98.3% | UACC-62 melanoma 93.6% | LOX IMVI melanoma 104% | SK-MEL-28 melanoma 109% | SK-MEL-2 melanoma 108% | EKVX NSCLC 97% | SN12C renal 95.6% | UO-31 renal 87.8% | TK-10 renal 103% | ACHN renal 109% | CAKI-1 renal 107% | A498 renal 129% | CCRF-CEM leukemia 101% | MOLT-4 leukemia 114%

Cc1cnc2ccc(Oc3ccccc3-c3ccccc3)nn12
inactive: HCT-15 colon 103% | HT29 colon 108% | SNB-75 CNS 126% | SNB-19 CNS 99.7% | U251 CNS 100% | PC-3 prostate 105% | SK-MEL-5 melanoma 107% | UACC-62 melanoma 101% | LOX IMVI melanoma 97.9% | SK-MEL-28 melanoma 113% | SK-MEL-2 melanoma 108% | EKVX NSCLC 100% | SN12C renal 100% | UO-31 renal 90.1% | TK-10 renal 106% | ACHN renal 105% | CAKI-1 renal 94.5% | A498 renal 116% | CCRF-CEM leukemia 103% | MOLT-4 leukemia 107%

CCCCCCCOc1ccc(S(=O)(=O)Nc2ccc(C)c(F)c2C(=O)O)cc1
inactive: HCT-15 colon 79.4% | HT29 colon 121% | SNB-75 CNS 104% | SNB-19 CNS 89.4% | U251 CNS 91.4% | PC-3 prostate 91% | SK-MEL-5 melanoma 96.7% | UACC-62 melanoma 90.6% | LOX IMVI melanoma 98.9% | SK-MEL-28 melanoma 117% | SK-MEL-2 melanoma 102% | EKVX NSCLC 95.4% | SN12C renal 94.9% | UO-31 renal 75% | TK-10 renal 96.2% | ACHN renal 101% | CAKI-1 renal 93% | A498 renal 102% | CCRF-CEM leukemia 81.6% | MOLT-4 leukemia 98.3%
